About 50,000 (12%) of roughly 420,000 compounds were called active. Inconclusive results (about 26%) are left out. This is one part of a sample in which actives are shown more often than they occur. A number with no mark means an inactive call. The call rests on the fitted dose curve; in most records, active means well fitted inhibition curve with a large enough effect; inconclusive means small, poorly fitted or top-dose-only effect; inactive means flat fitted curve, though single readings scatter.
Test: qHTS for Inhibitors of human tyrosyl-DNA phosphodiesterase 1 (TDP1): qHTS in cells in presence of CPT; further: nearly all actives have a fitted effect of over 55% in size
Details: chicken DT40 Tdp1-/-;hTDP1 cells + 20 nM CPT, ATP luminescence, 48 h; series mostly up to 46.2 µM; activity change, negative = growth inhibition: at the top concentration
Summary of the method: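 Cell growth measured by CellTiter-Glo luminescence after a minimum 48 h, 37 C compound exposure with 20 nM CPT in Tdp1-knockout DT40 cells stably expressing hTDP1, seeded 400/well; qHTS titration format.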
On the % scale 0 is the no-effect control and ±100 the full control effect; potency means the concentration at half of the fitted maximal effect.

First: CC(=O)N1CCN(CC(c2ccccc2)c2ccccc2)CC1
Second: C/C(=N/N1CCN(Cc2cccc3ccccc23)CC1)c1cccnc1
The “activity change, negative = growth inhibition” value of the first is lower: -27.6% for the first, -12.8% for the second.

Compared with `CCOc1cc(/C=N/NC(=O)c2ccc(CSc3nncn3C)cc2)ccc1OCC(=O)N1CCOCC1`, `CC1Cc2ccccc2N1S(=O)(=O)c1cccc(C(=O)OCC(=O)N2CCOCC2)c1` (stereo unspecified) is lower in “activity change, negative = growth inhibition” value: 0.321% for the first, -10.9% for the second.

Going from `COc1cc(OC)cc(C(=O)Nc2nnc(SCC(=O)NCC3CCCO3)s2)c1` (stereo unspecified) to `NC(=O)C1CCN(C(=O)COc2ccc3c4c(c(=O)oc3c2)CCC4)CC1`, the “activity change, negative = growth inhibition” value rises from -19.8% to 2.93%.

Compared with `Cc1noc(C)c1-c1nc(CSc2ccc(Cl)cc2)no1`, `Cc1cc(C)nc(SCc2cn3c(C)cc(C)nc3n2)n1` is higher in “activity change, negative = growth inhibition” value: 8.49% for the first, 14.4% for the second.

First: CCN(CC)S(=O)(=O)c1ccc(C)c(NC(=O)COc2ccc(Br)cc2Cl)c1
Second: CCN(CC)CCNS(=O)(=O)c1ccc(/C=C/C(=O)O)cc1
The “activity change, negative = growth inhibition” value of the first is lower: -20.7% for the first, -6.79% for the second.

Compared with `Cc1cccc(-n2c(=O)c3c(c4cc(C)ccc4n3C)n(CC(=O)Nc3ccccc3Cl)c2=O)c1`, `O=C(O)Cc1ccc(NC(=O)Nc2cccc3ccccc23)cc1` is higher in “activity change, negative = growth inhibition” value: 0.458% for the first, 3.51% for the second.

Compared with `CC1CCCCN1CC(=O)NCc1ccc2c(c1)OCO2` (stereo unspecified), `Cn1cc(CN2CCCCC2c2ccccn2)c(-c2ccc3c(c2)OCCO3)n1` (stereo unspecified) is higher in “activity change, negative = growth inhibition” value: -6.16% for the first, -3.9% for the second.

Going from `O=C(COc1ccc2oc3c(c2c1)CCCC3)Nc1ccccn1` to `O=C(COc1ccc(Cl)cc1)Nc1ccc2c(c1)OCO2`, the “activity change, negative = growth inhibition” value rises from -1.19% to 1.5%.

First: Cc1c(C(=O)N2CCOCC2)[nH]c2ccc(OCc3ccccc3)cc12
Second: O=C(OC1CCCCC1=O)c1cccc(S(=O)(=O)NCc2ccccc2)c1 (stereo unspecified)
The “activity change, negative = growth inhibition” value of the first is lower: -21.9% for the first, -5.55% for the second.

First: COc1ccccc1C(=O)NCCn1cc(SCC(=O)NCc2ccco2)c2ccccc21
Second: Cc1ccccc1OCC(=O)Nc1c(C(=O)Nc2ccccc2F)oc2ccccc12
The “activity change, negative = growth inhibition” value of the first is higher: -19.3% for the first, -21.4% for the second.

Compared with `CN(C(=O)CCNC(=O)Cn1ccc2ccccc2c1=O)c1ccc(Br)cc1`, `CCOc1ccc(N(CC(=O)NCCc2ccc(OC)cc2)S(C)(=O)=O)cc1` is higher in “activity change, negative = growth inhibition” value: 1.39% for the first, 8.24% for the second.

First: Cc1cc(C)c(S(=O)(=O)N2CCC(C(=O)OCc3c(C)noc3C)CC2)c(C)c1
Second: Cc1ccc(S(=O)(=O)N2CCN(C(=O)N3CCOCC3)CC2)c(C)c1
The “activity change, negative = growth inhibition” value of the first is higher: 3.58% for the first, -2.43% for the second.

First: CC(C)(C)N(CC#CCC(O)(c1ccccc1)C1CCCC1)CCO (stereo unspecified)
Second: CC(C(=O)O)c1ccc(C2CCCCC2)c2ccccc12 (stereo unspecified)
The “activity change, negative = growth inhibition” value of the first is lower: -0.352% for the first, 15.3% for the second.

Compared with `CCc1[nH]nc(C(=O)N2CCCC(CNS(=O)(=O)c3cccs3)C2)c1C` (stereo unspecified), `CC1(C(=O)NS(=O)(=O)c2ccc(Cl)cc2)CCN1C(=O)CC1CCCC1` (stereo unspecified) is lower in “activity change, negative = growth inhibition” value: -13.1% for the first, -21.5% for the second.

Compared with `O=C(NC1CCCC1)C(c1ccco1)N(C(=O)c1csnn1)c1ccccc1` (stereo unspecified), `CCS(=O)(=O)c1ccc2c(c1)N(S(=O)(=O)c1ccccc1)CC(C(=O)O)O2` (stereo unspecified) is higher in “activity change, negative = growth inhibition” value: -3.07% for the first, 4.61% for the second.

First: CCOC(=O)CCC(NC(=O)c1ccc(CNc2nc3cc(C(F)(F)F)ccc3nc2C(=O)OCC)cc1)C(=O)OCC (stereo unspecified)
Second: Cc1ccc(OC(=O)c2ccccc2C(=O)OCC(F)(F)C(F)F)cc1
The “activity change, negative = growth inhibition” value of the first is lower: -2.32% for the first, 4.61% for the second.

Going from `CC1(C(=O)Nc2ccccc2Br)CCN1C(=O)CC1CC1` (stereo unspecified) to `CN1CCN(S(=O)(=O)c2cccc(C(=O)O)c2)CC1`, the “activity change, negative = growth inhibition” value rises from -2.61% to 2.72%.

Compared with `CC(=O)N1CCN(S(=O)(=O)c2cccc(C(=O)NC3CCC(C)CC3)c2)CC1` (stereo unspecified), `Cc1ccc(NC(=O)COC(=O)CN2CCSC2=O)cc1F` is lower in “activity change, negative = growth inhibition” value: 0.375% for the first, -12.5% for the second.

Compared with `COc1ccc(CCNC(=O)CN(c2ccccc2)S(=O)(=O)c2ccccc2)cc1`, `Fc1cccc(Cl)c1COc1ccc(-c2nnco2)cc1` is higher in “activity change, negative = growth inhibition” value: -25.5% for the first, -8.97% for the second.

Going from `COC(=O)CCNc1ccc2c(c1)OCCO2` to `Cn1cc[n+](C)c1COc1ccc(C=O)cc1`, the “activity change, negative = growth inhibition” value rises from -21% to -5.51%.

For `O=C1C=C(c2cccc(Br)c2)C[C@@H](c2ccc(F)cc2)C1`, the “activity change, negative = growth inhibition” value was -29.7%.

In the case of `Oc1ccc(Br)cc1C1C=C(c2ccc3c(c2)OCO3)NC(c2ccc(Cl)cc2)N1` (stereo unspecified), the Potency is reported as 7.08 µM (active).
With `O=C(CN1CCOCC1)N1CCCc2c1c(=O)oc1ccc(OCc3ccccc3)cc21` the Potency was 18.4 µM (active).
For `CC1CCCCN1CC(=O)N1CCCc2c1c(=O)oc1ccc(OCc3ccccc3)cc21` (stereo unspecified), the Potency was 16.4 µM (active).
In the case of `CN(CC#CCC(c1ccccc1)c1ccccc1)C(C)(C)C`, the Potency is reported as 12.6 µM (active).
In the case of `CC1(C(=O)Nc2cccc3cccnc23)CCN1C(=O)CCC1CCCC1` (stereo unspecified), the Potency is reported as 16.4 µM (active).
With `CC1CCN(C(=O)c2cccc(S(=O)(=O)N3CCCc4ccccc43)c2)CC1` the Potency was 16.4 µM (active).
With `CNC(=O)C1CN(C(=O)c2cccc(S(=O)(=O)N3CCc4ccccc43)c2)c2ccccc2O1` (stereo unspecified) the Potency was 7.31 µM (active).
With `CCOc1ccc(N(CC(=O)NCCc2ccc(F)cc2)S(=O)(=O)c2ccccc2)cc1` the Potency was 20.6 µM (active).
For `CCOc1ccc(NCCC(=O)c2ccc3c(c2)OCO3)cc1`, the Potency was 25.9 µM (active).

`Cc1ccc2c(C)nc(N3CCCC(C(=O)NC(C)(C)CO)C3)nc2c1` (stereo unspecified) gave an activity change, negative = growth inhibition of -5.72% [at 9.04 µM].

— PubChem BioAssay AID686979 (National Center for Advancing Translational Sciences (NCATS), 2013)
